The list is not random: actives were taken first. Their share in the collection is about 10%.
Six1-Eya2 inh: Six1/Eya2 interaction inhibition; AlphaScreen GST-Six1/His-Eya2 binding, biochemical; stronger effect = lower value; activity change, % (no concentration beside the values); 360,000 tested, 0.56% active; AID 651725; in the data active means activity change below about -65%; inconclusive means mostly about -30% to -63%
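AlphaScreen luminescence read after one hour at 37 °C in darkness. Pin-transferred compounds met GST-Six1 and His-Eya2 protein (5X stock 250 nM/500 nM) plus glutathione donor and Ni-chelate acceptor beads (5X, 50 ug/mL).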
BAZ2B inh: BAZ2B (human) inhibition; 360,000 tested, 4.4% active; Potency, µM (titrated, usually from 114 µM), hits mostly inhibitors; AID 504333; AlphaScreen BAZ2B-H3K14Ac peptide displacement; further: nearly all actives have a fitted effect of over 60% in size
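AlphaScreen luminescence quantifies BAZ2B engagement of H3K14Ac peptide; the protein and biotinylated peptide are both at 50 nM final, buffer PBS pH 7.4 with 0.01% Tween-20, all steps at room temperature.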
CtBP-E1A inh: blocks the CtBP interaction with E1A. AID 651724. activity change, % (concentration not given with the values). 340,000 tested, 0.49% active. AlphaScreen GST-E1A/His-CtBP binding, 1536-well; stronger effect = lower value; in the data active means activity change below about -65%; inconclusive means mostly about -30% to -63%
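GST-E1A and His-tagged CtBP (125 nM each as 5X stock) were preincubated with pin-transferred compound for 2 h at 37 °C in the dark, then glutathione donor and nickel acceptor beads were added for 1 h before AlphaScreen reading.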
JMJD2A Tudor: inhibitors of human JMJD2A Tudor domain | O75164 | AlphaScreen JMJD2A-Tudor / H3K4me3 peptide binding | Potency, µM (highest dose often 114 µM), actives largely listed as inhibitors | 390,000 tested, 4.4% active | AID 504339; further: nearly all actives have a fitted effect of over 50% in size
G9a inh: G9a (human) methyltransferase inhibition | Q96KQ7 | G9a H3K9 monomethylation, AlphaScreen, 2 h | Potency, µM (series often up to 102 µM), hits mostly inhibitors | 350,000 tested, 8.8% active | AID 504332; further: nearly all actives have a fitted effect of over 75% in size
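Signal arises when biotinylated H3K9 peptide, once monomethylated, bridges streptavidin donor and antibody-captured acceptor beads. Enzyme at 20 nM was preincubated 15 min with test compounds; peptide 500 nM and SAM 20 uM then reacted for 2 h.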
HP1b binding inh: blocks HP1-beta chromodomain binding to methylated histone tails. P83916. AlphaScreen HP1-beta / biotin-H3K9me3 peptide binding. Potency, µM (top dose mostly 114 µM), hits mostly inhibitors. 390,000 tested, 0.56% active. AID 540317; further: nearly all actives have a fitted effect of over 70% in size
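AlphaScreen: HP1-beta (50 nM) preformed 30 min with biotin-H3(1-18)K9me3 peptide (50 nM) in PBS pH 7.4, 0.01% Tween-20. Compound added for 30 min at RT, then streptavidin donor/nickel chelate acceptor beads (10 ug/mL) for 30 min.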
Large screens that a line does not name were inactive; ! = repeats disagree. Unless noted, the call rests on the fitted dose curve; in most records, active means well fitted inhibition curve with a large enough effect; inconclusive means small, poorly fitted or top-dose-only effect; inactive means no such curve, though single readings can be large or run the other way.

Cc1noc(NC(=O)c2ccc(F)cc2)c1C#N	none
COc1ccccc1N(C)S(=O)(=O)c1ccc(C(=O)N(CC(N)=O)C(C)C)cc1	BAZ2B inh 89µM
N#C/C(=N\Nc1ccc(Cl)cc1)C(=O)c1ccsc1	BAZ2B inh 25µM, JMJD2A Tudor inconclusive, HP1b binding inh inconclusive (no result: G9a inh)
COC(=O)c1cc(NC(=O)c2ccc(OC)cc2)c(=O)oc1C	none (no result: CtBP-E1A inh)
O=C(Nc1ccccn1)c1ccco1	none
O=[N+]([O-])c1ccc(CN2CCCCCC2)cc1	G9a inh inconclusive
CC(=O)C(Cl)C(=O)Nc1ccccc1 (centres undefined)	G9a inh 45µM
CCOc1cc(/C=N/Nc2ccccc2Cl)ccc1OCC(=O)O	BAZ2B inh inconclusive, G9a inh 10µM, HP1b binding inh inconclusive
CC(O)(c1cccc(F)c1)c1nc(/C=C/c2ccccc2)cs1 (centres undefined)	none (no result: BAZ2B inh, JMJD2A Tudor, G9a inh, HP1b binding inh)
CN(C)c1ccc(C(CNC(=O)COc2ccccc2)N2CCOCC2)cc1 (centres undefined)	none (no result: Six1-Eya2 inh, CtBP-E1A inh)
Cc1ccc(C(=O)NCC(=O)OCC(=O)N(CC(C)C)c2c(N)n(Cc3ccccc3)c(=O)[nH]c2=O)s1	none (no result: BAZ2B inh, JMJD2A Tudor, G9a inh, HP1b binding inh)
COc1ccccc1/C=C1\SC(=S)N(CCC(=O)NCCCn2ccnc2)C1=O	BAZ2B inh 50µM, G9a inh inconclusive (no result: CtBP-E1A inh)
CCOC(=O)SC1=N/C(=C\c2ccc(N(C)C)cc2)C(=O)S1	BAZ2B inh 13µM, JMJD2A Tudor 20µM, G9a inh 10µM, HP1b binding inh 35µM
Cc1ccc(C(=O)N2CCN(c3ccc([N+](=O)[O-])cc3-n3cccc3)CC2)cc1	BAZ2B inh inconclusive, JMJD2A Tudor inconclusive, G9a inh 28.2µM, HP1b binding inh inconclusive
Nc1[nH]n(-c2ccccc2)c(=O)c1N=Nc1ccc2c(c1)OCCO2	Six1-Eya2 inh -68.7, BAZ2B inh 10µM, JMJD2A Tudor 20µM, G9a inh 10µM, HP1b binding inh 44.7µM
O=C(CSc1nnc(-c2ccccc2O)o1)N1CCCCC1	G9a inh 10µM
O=C(Cn1c(=O)c2cccn2c2ccc(F)cc21)Nc1cccc(F)c1	none (no result: Six1-Eya2 inh, CtBP-E1A inh)
COc1cccc(-n2c(Cn3nc(C(F)F)cc3C(F)F)n[nH]c2=S)c1	JMJD2A Tudor 45µM, G9a inh 8.9µM
COc1ccc(CCNC(=O)/C=C/c2ccco2)cc1OC	G9a inh 14.1µM
S=C(NCc1ccco1)NCc1ccco1	JMJD2A Tudor 56µM, HP1b binding inh 35µM (no result: BAZ2B inh, G9a inh)
CCOC(=O)C1CCN(C(=O)CCC(=O)NNc2nc3ccccc3c3nc(C)nn23)CC1	G9a inh 45µM (no result: CtBP-E1A inh)
Cc1ccc(CCNC(=O)C(C)n2nc(C)c3c(C)n(-c4ccccc4)nc3c2=O)cc1 (centres undefined)	none
CC/C(=C(/c1ccccc1)c1ccc(OCCN(C)C)cc1)c1ccccc1	G9a inh 22µM (no result: Six1-Eya2 inh, BAZ2B inh, CtBP-E1A inh, JMJD2A Tudor, HP1b binding inh)
O=S(=O)(c1ccccc1)c1nc(-c2ccccc2)oc1N1CCOCC1	none
CCCc1nn2c(=O)cc(CSCC(=O)Nc3nnc(CC)s3)nc2s1	none
Cc1c(Cc2ccccc2)sc(NC(=O)/C=C/c2cccc3ccccc23)c1C(N)=O	JMJD2A Tudor 39.8µM, G9a inh 20µM
CCN1CCN(C(=S)Nc2cc(S(=O)(=O)N(CC)CC)ccc2C)CC1	G9a inh inconclusive (no result: CtBP-E1A inh)
Cc1cc(=O)[nH]c(NN=Cc2c(Cl)cccc2Cl)n1	none (no result: BAZ2B inh, G9a inh)
CCn1c(-c2ccc(OC)c(OC)c2)n[nH]c1=S	JMJD2A Tudor 3.5µM, G9a inh 2µM
O=C(CSc1cn(CC(=O)N2CCCCC2)c2ccccc12)Nc1ccc(C(F)(F)F)cc1	none (no result: Six1-Eya2 inh, CtBP-E1A inh)
Cc1ccc(OCC(=O)N/N=C\c2c(C)[nH]n(-c3ccccc3)c2=O)c([N+](=O)[O-])c1	Six1-Eya2 inh -91, BAZ2B inh inconclusive, CtBP-E1A inh -81, JMJD2A Tudor inconclusive, G9a inh inconclusive
CCn1c(=N)c(C(=O)NCC2CCCO2)cc2c(=O)n3cc(C)ccc3nc21 (centres undefined)	none (no result: Six1-Eya2 inh, CtBP-E1A inh)

High-throughput results (PubChem BioAssay)
